# Source: PubChem BioAssay
# SRC1 TRFRET art: counter-screen for PPARgamma SRC-1 recruitment agonists: TR-FRET artefact; TR-FRET detection artefact counter-screen, emission ratio; stronger effect = higher value; TR-FRET ratio at 8 µM; 0.34% of 99,000 active; AID 1051; in the data active = TR-FRET ratio above about 2300
# SRC2 TRFRET art: counter-screen for PPARgamma SRC-2 recruitment agonists: TR-FRET artefact; stronger effect = higher value; TR-FRET ratio at 8 µM; 0.4% of 200,000 active; AID 1049
# SRC3 TRFRET art: counter-screen for PPARgamma SRC-3 recruitment agonists: TR-FRET artefact; TR-FRET ratio at 8 µM; 0.39% of 99,000 active; PPARgamma/SRC-3 format; stronger effect = higher value; AID 1048
# PPARg SRC1 recr: promotes SRC-1 coactivator recruitment by human PPARgamma; P37231; PPARgamma-SRC-1 coactivator recruitment biochemical assay; activation, % at 8 µM; 0.41% of 200,000 active; in the data active = activation above about 19%;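 also: 0% = DMSO and 100% = reference agonist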
# Target sequence (P37231 whole entry, looked up): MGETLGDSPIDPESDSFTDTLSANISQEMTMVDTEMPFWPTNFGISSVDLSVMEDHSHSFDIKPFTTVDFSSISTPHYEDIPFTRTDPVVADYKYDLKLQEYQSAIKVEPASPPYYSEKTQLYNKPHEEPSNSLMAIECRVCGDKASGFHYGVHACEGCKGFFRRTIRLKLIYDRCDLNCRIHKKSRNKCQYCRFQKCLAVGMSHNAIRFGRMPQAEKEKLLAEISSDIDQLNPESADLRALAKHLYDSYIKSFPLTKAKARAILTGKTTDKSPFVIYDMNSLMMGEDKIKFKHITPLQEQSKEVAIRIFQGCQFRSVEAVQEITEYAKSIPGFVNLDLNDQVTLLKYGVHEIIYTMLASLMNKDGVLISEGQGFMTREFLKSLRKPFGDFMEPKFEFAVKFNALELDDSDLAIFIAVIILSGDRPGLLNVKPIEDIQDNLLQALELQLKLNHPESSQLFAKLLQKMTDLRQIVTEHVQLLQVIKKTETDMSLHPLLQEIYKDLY
# PPARg SRC2 recr: agonists of SRC-2 recruitment by human PPARgamma; P37231; PPARgamma LBD-SRC-2 recruitment, biochemical; activation, % at 8 µM; 0.34% of 200,000 active; AID 1032; in the data active = activation above about 22%;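 also: 0% = vehicle and 100% = reference agonist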
# PPARg SRC-3 ag: PPARgamma-driven SRC-3 recruitment agonism; biochemical PPARgamma/SRC-3 coactivator recruitment assay; P37231; 0.26% of 200,000 active; AID 731; activation, % at 8 µM; in the data active = activation above about 23%;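 also: 0% = DMSO and 100% = reference agonist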
# The depositor's hits bear a star; / = no result shown. Shown are actives, neighbours in structure and some others; about 0.9% of the full set was active somewhere. Rule as the data show it, unless noted: active = TR-FRET ratio above about 2000; inactive = the rest.
SMILES,SRC1 TRFRET art,SRC2 TRFRET art,SRC3 TRFRET art,PPARg SRC1 recr,PPARg SRC2 recr,PPARg SRC-3 ag
O=C(CNC(=S)N(Cc1ccccc1F)C1CCCCC1)NCC1CCCO1 (stereo not given),2051,1375,1430,-3.9,-3.5,-1.9
CCN(C(=O)COC(=O)c1cc(-c2ccccc2)nc2ccc(Br)cc12)C1CCS(=O)(=O)C1 (stereo not given),2327*,1887,2241*,15.7,4.0,9.8
Cc1ccc2nc(-c3ccc(NC(=O)CCS(=O)(=O)c4ccccc4)cc3)sc2c1,1675,1685,2301*,3.7,2.6,3.2
O=C(N/N=C/c1cccs1)c1ccc(NC(=O)c2ccccc2Cl)cc1,1581,1642,1574,-6.8,-2.4,-1.9
O=C(c1cc(COc2ccc(F)cc2Cl)on1)N1CCCC(OCc2cccnc2)C1 (stereo not given),1769,2120*,1623,3.6,39.5*,3.8
CCOC(=O)c1c(NC(=O)C2=C(C)NC(=S)NC2c2ccc(F)cc2)sc(C)c1C (stereo not given),1845,1612,1671,0.8,7.0,1.1
O=C(COC(=O)c1cc(Br)ccc1O)Nc1cc(S(=O)(=O)N2CCCC2)ccc1Cl,2170,1710,2102*,-0.3,-2.9,1.8
Cc1c(C(=O)Nc2ccncc2)sc2nc(-c3ccc(F)cc3)cn12,2289,1995*,2105*,6.3,21.7,13.4
Cc1cccc(NC(=O)c2cc([N+](=O)[O-])ccc2N2CCCCC2)n1,1709,1360,1488,-2.1,2.7,-3.5
CC(=O)c1sc(NC(=O)c2ccco2)nc1-c1ccccc1,/,1647,/,5.7,6.0,7.7
Cc1nc2ccc(NC(=O)CCS(=O)(=O)c3ccccc3)cc2s1,1719,1460,1750,5.1,-2.9,-2.8
Cc1nnc(NC(=O)c2nn(CC(C)C)c(=O)c3ccccc23)s1,2336*,1528,1608,3.7,-4.8,0.4
COCc1cc(C)nc(Nc2ccc(C)cc2C)c1C#N,/,1983*,/,13.8,18.7,14.1
Nc1ccc(-c2cn3cccnc3n2)cc1,1719,1474,2118*,0.8,8.9,12.1
CCOC(=O)C1=C(C)OC(N)=C(C#N)C1c1cc2ccccc2nc1N1CCCCC1 (stereo not given),/,1713,/,14.8,15.4,26.4*
Cc1cccc(C(C)C)c1NC(=O)c1ccc(COc2ccc3c(C)cc(=O)oc3c2)cc1,2539*,2255*,2221*,14.4,19.4,10.5
CCOc1nc(-c2ccccc2)ccc1-c1noc(-c2cccs2)n1,/,1549,/,33.7*,2.9,-5.5
CC(=O)CCc1ccc(OC(=O)c2cccnc2)cc1,/,1983*,/,4.5,25.9*,0.6
Cc1ccc(NC(=O)/C(=C/c2cccc([N+](=O)[O-])c2)NC(=O)C2CCCCC2)c(C)c1,/,1516,/,-4.7,-0.6,4.9
Cc1[nH]nc2c1C(c1ccsc1C)C(C#N)=C(N)O2 (stereo not given),/,1409,/,1.5,-1.0,-5.4
CCOCCc1c(O)nc(SCCOc2ccc(C)c(C)c2)[nH]c1=O,1809,1536,1616,-4.6,-5.6,-5.5
Fc1ccc2nc(N3CCOCC3)sc2c1,1733,1359,1374,0.4,0.9,-1.2
COc1cc(-c2nc3ccccn3c2/N=C/c2cccc(OC)c2O)ccc1O,2128,2175*,1752,7.3,17.2,8.0
COc1cc2[nH]c(=S)nc(NCCc3ccc(C)cc3)c2cc1OC,2432*,1959,2231*,21.2*,24.5*,16.5
COc1ccc(S(=O)(=O)N2CC(O)C[C@H]2C(=O)OCC(=O)N2CCCCCC2)cc1 (stereo not given in full),1665,1675,1465,-1.8,14.5,-0.1
SMILES,SRC1 TRFRET art,SRC2 TRFRET art,SRC3 TRFRET art,PPARg SRC1 recr,PPARg SRC2 recr,PPARg SRC-3 ag
COc1ccc(C(=O)COC(=O)CCc2nc3ccccc3[nH]c2=O)cc1Br,1714,1789,1652,-2.0,-1.6,5.2
Fc1ccc2nc(Nc3nc4cc5c(cc4s3)OCO5)sc2c1,1631,1428,1305,-5.7,4.2,-8.1
CCOC(=O)c1sc(NC(=O)CSc2nnnn2-c2ccc(C)c(C)c2)nc1C,/,4861*,/,-1.9,155.9*,-6.4
COc1ccc(C2(C)NC(=O)N(CC(=O)Nc3ccc(-c4nc5ccc(C)cc5s4)cc3)C2=O)cc1 (stereo not given),2469*,1907,2403*,5.7,4.2,-0.5
COc1cccc(-c2csc(N3CCN(C(=S)Nc4cccc(Cl)c4)CC3)n2)c1,/,2562*,/,4.8,9.1,13.9
CC(=O)c1cccc(NC(=O)c2cc3ccccn3n2)c1,/,1832,/,6.4,24.5*,4.3
CCN=C1SC(C(=O)Nc2ccc(OC)cc2)CC(=O)N1CC (stereo not given),1797,1420,1682,0.1,2.1,3.5
COc1ccc(S(=O)(=O)NCc2ccco2)cc1N(C)S(=O)(=O)c1ccccc1,1753,1678,1770,2.1,2.3,2.5
COc1cccc(CC2(CO)CCCN(Cc3sc(N4CCCC4)nc3Cl)C2)c1 (stereo not given),1729,1582,1464,9.9,7.7,-5.2
Cc1ccc(C)c(S(=O)(=O)N2CCN(CC(=O)Nc3sccc3C#N)CC2)c1,1942,1734,2054*,5.2,2.2,8.5
COc1cc(C)ccc1S(=O)(=O)n1nc(C)cc1C,1788,1637,1487,-6.9,-2.7,6.0
OC[C@@H](O)[C@@H](O[C@H]1O[C@H](CO)[C@@H](O)[C@H](O)[C@H]1O)[C@H](O)[C@@H](O)CO,1639,1476,1327,-0.1,0.4,-5.7
Cc1ccc(-n2cccn2)c(CN2CCCC(CNC(=O)c3ccc(F)cc3)C2)c1 (stereo not given),1624,1605,1364,-0.9,1.7,3.5
COc1ccccc1-c1cc(-c2ccccc2)nc(SC(C(N)=O)c2ccccc2)c1C#N (stereo not given),/,3201*,/,8.1,6.7,-1.4
COc1ccc(-c2csc3nc(C)nc(N4CCN(c5ccc(C(C)=O)cc5)CC4)c23)cc1OC,1874,1584,2053*,1.9,-0.5,0.5
Cn1c2ccccc2c2cc(C(=O)OCC(=O)N3CC(=O)Nc4ccccc43)sc21,/,2536*,/,0.8,2.4,0.8
CCOc1ccc(S(=O)(=O)c2c(C(=O)c3ccc(C)cc3)cnc3cc4c(cc23)OCCO4)cc1,2755*,2406*,2812*,7.8,-3.3,9.6
CN1CCCN(C(=O)CC(c2ccccc2)c2ccccc2)CC1,1940,1547,1752,5.5,2.1,4.9
COC(=O)Sc1nnc(-c2ccc(Br)cc2)o1,/,2802*,/,44.6*,54.3*,62.9*
COc1ccccc1N(C(=O)c1cncc(Br)c1)c1nc(-c2ccc(C)cc2)cs1,1678,1553,1497,4.4,2.4,-1.0
COc1ccc(C(=O)Nc2cccc(-c3cc4ccccc4oc3=O)c2)cc1[N+](=O)[O-],1974,1581,1831,8.1,7.2,5.5
COCc1c(C(=O)OC)nnn1-c1ccccc1,/,1401,/,94.1*,-3.5,12.3
OC1(c2ccc(Br)cc2)CN(c2ccccc2)C2=[N+]1CCS2 (stereo not given),1718,1571,2102*,3.7,2.8,7.8
CCN(CC)C(=O)Cn1c(=O)n(-c2ccccc2)c(=O)c2c3c(sc21)CCC3,/,2144*,/,-2.4,22.1*,4.6
CCOC(=O)c1ccc(NC(=O)CCc2nc(-c3ccc(C)cc3)no2)cc1,/,2077*,/,-1.6,34.8*,7.6
CCOc1ccccc1NC(=O)C(=O)N/N=C/c1cc(Br)ccc1O,1805,1390,1485,-2.7,-0.6,1.9
O=S(=O)(c1ccc(Cl)cc1)N1CCCC1c1nc(-c2ccc(Cl)cc2)no1 (stereo not given),/,1734,/,4.6,2.5,11.4
